Reference: the supplement of paper PMC11732987, “Enantioselective OTUD7B fragment discovery through chemoproteomics screening and high-throughput optimisation” (Communications Chemistry, 2025)

Assays:
Assay in all cases: log2 ratio of Biotin-Ahx-Ub-VS probe labelling (fragment/DMSO); higher = less target engagement (more negative = stronger competition), active = hit call of the paper (q ≤ 0.05, log2 ratio ≤ -1)
Conditions in all cases: compound concentration: 200 uM; treatment time: 3 h
USP42 = target: T1, USP42 (UniProt Q9H9J4)
T1 sequence (whole entry): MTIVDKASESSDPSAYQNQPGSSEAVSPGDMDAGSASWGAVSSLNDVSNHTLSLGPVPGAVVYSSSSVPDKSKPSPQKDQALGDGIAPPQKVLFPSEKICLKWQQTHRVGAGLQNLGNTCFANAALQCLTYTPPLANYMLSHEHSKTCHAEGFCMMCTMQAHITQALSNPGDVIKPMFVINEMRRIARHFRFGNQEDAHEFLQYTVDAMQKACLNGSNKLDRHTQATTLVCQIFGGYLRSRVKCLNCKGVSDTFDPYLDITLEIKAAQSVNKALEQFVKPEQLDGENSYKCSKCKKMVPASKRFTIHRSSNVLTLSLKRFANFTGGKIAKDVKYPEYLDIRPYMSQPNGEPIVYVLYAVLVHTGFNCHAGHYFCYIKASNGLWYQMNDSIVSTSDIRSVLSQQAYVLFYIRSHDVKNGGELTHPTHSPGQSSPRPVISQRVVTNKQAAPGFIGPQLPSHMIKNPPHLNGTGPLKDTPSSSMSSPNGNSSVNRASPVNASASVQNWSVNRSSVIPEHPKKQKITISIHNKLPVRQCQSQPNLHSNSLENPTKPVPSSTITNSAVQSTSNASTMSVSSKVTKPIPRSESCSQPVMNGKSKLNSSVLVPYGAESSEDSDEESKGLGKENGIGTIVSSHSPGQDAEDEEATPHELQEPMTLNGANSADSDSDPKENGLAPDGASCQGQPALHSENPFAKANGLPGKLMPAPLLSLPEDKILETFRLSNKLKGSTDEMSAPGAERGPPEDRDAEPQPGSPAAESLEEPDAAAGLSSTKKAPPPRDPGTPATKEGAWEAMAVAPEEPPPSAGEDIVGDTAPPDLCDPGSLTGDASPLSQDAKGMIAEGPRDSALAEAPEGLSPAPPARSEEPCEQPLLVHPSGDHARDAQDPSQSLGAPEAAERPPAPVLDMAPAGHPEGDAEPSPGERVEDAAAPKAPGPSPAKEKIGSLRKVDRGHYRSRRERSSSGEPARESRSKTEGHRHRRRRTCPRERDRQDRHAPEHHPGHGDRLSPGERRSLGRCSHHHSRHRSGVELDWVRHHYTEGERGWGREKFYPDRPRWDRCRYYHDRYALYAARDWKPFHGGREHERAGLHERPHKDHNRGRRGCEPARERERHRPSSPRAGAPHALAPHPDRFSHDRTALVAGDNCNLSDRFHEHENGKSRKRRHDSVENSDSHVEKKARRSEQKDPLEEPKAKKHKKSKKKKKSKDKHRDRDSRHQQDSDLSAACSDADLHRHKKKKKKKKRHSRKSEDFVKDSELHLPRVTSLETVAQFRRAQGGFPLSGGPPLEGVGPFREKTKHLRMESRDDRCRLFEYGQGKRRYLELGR
Summary of the method: (§1)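 Average log2 ratios of fragment over vehicle were obtained by unpaired t-test from global-median-normalised Spectronaut label-free quantities. Proteins with ≥2 unique peptides were included. HEK293T lysate (495 µg per sample) was treated in triplicate with fragment at 200 µM or vehicle for 3 h, then with Biotin-Ahx-Ub-VS at 0.5 µM final for 1 h, and labelled DUBs were NeutrAvidin-enriched and run by diaPASEF LC-MS/MS.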

USP46 = USP46 (UniProt P62068)
Chain of USP46 (P62068 whole entry): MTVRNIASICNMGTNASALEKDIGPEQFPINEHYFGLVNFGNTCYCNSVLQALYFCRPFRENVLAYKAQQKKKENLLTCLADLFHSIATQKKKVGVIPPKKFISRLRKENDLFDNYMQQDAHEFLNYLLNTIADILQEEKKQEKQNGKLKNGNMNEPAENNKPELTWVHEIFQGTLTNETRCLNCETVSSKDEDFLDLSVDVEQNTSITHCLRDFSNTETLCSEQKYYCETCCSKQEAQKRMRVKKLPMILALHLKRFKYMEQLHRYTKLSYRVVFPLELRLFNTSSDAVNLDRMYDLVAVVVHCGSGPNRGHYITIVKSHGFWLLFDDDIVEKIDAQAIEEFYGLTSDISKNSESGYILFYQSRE
Summary of the method: as §1

USP47 = target: T2, USP47 (UniProt Q96K76)
T2 sequence (whole entry): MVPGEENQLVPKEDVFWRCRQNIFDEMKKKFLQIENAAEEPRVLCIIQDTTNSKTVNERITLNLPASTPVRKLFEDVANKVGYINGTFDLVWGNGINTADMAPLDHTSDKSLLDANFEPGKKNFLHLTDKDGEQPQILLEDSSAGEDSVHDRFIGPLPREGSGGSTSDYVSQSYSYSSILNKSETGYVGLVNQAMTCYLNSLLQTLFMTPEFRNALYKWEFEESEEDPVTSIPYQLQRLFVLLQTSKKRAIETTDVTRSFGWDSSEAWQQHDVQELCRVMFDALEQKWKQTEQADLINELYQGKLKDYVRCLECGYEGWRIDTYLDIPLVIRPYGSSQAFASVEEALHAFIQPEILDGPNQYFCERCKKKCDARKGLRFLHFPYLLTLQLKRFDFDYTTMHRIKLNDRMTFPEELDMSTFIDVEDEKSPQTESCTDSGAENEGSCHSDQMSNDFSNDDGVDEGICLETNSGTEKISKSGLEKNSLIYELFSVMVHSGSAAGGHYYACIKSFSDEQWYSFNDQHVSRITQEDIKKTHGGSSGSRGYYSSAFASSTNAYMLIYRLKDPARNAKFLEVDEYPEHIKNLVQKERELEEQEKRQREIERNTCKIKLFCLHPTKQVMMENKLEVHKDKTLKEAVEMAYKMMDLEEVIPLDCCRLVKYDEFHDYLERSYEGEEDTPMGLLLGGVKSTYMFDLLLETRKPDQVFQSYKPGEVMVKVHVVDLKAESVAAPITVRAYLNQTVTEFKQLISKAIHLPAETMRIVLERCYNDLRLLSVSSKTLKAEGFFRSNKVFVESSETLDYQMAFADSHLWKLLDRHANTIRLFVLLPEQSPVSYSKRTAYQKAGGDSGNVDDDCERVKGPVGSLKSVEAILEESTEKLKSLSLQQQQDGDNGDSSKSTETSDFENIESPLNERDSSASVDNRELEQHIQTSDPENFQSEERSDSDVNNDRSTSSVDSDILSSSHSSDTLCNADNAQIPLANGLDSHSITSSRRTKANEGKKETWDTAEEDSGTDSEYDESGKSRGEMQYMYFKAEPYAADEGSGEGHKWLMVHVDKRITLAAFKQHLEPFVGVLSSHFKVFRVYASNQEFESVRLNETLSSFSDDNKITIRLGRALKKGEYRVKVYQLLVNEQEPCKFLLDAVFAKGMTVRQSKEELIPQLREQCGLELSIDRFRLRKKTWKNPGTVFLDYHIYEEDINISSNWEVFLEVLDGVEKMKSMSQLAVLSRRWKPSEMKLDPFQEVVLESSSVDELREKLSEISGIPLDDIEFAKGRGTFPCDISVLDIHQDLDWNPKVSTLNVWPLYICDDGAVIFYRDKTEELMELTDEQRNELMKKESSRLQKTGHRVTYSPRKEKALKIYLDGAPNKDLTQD
Summary of the method: as §1

USP48 = target: T3, USP48 (UniProt Q86UV5)
T3 sequence (whole entry): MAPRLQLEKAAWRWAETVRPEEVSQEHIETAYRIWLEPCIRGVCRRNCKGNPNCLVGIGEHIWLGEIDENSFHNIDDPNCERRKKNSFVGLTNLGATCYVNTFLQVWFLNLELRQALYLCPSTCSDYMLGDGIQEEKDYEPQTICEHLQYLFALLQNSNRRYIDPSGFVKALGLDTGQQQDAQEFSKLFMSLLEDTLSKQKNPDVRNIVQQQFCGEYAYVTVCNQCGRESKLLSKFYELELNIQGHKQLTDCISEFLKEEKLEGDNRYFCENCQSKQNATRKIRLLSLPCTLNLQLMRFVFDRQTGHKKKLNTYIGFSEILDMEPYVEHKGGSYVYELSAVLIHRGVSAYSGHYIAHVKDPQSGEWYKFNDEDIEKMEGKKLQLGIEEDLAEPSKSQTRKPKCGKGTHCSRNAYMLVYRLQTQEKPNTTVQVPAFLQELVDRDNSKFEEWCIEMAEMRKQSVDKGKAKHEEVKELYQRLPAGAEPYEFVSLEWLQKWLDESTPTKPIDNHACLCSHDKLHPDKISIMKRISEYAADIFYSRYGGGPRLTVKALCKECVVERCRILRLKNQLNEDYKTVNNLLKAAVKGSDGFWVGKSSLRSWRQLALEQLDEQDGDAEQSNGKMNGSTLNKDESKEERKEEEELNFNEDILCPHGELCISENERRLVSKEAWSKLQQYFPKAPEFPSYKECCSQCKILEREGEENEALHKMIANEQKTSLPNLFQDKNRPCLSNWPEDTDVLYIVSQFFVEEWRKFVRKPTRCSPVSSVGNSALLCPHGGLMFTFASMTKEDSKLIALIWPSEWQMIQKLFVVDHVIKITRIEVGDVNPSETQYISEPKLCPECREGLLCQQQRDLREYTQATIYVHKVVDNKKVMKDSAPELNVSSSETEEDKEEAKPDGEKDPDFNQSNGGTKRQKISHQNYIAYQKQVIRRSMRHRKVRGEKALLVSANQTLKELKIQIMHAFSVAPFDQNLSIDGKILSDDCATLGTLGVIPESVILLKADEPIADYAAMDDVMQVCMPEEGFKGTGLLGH
Summary of the method: as §1

USP5 = target: T4, USP5 (UniProt P45974)
T4 sequence (whole entry): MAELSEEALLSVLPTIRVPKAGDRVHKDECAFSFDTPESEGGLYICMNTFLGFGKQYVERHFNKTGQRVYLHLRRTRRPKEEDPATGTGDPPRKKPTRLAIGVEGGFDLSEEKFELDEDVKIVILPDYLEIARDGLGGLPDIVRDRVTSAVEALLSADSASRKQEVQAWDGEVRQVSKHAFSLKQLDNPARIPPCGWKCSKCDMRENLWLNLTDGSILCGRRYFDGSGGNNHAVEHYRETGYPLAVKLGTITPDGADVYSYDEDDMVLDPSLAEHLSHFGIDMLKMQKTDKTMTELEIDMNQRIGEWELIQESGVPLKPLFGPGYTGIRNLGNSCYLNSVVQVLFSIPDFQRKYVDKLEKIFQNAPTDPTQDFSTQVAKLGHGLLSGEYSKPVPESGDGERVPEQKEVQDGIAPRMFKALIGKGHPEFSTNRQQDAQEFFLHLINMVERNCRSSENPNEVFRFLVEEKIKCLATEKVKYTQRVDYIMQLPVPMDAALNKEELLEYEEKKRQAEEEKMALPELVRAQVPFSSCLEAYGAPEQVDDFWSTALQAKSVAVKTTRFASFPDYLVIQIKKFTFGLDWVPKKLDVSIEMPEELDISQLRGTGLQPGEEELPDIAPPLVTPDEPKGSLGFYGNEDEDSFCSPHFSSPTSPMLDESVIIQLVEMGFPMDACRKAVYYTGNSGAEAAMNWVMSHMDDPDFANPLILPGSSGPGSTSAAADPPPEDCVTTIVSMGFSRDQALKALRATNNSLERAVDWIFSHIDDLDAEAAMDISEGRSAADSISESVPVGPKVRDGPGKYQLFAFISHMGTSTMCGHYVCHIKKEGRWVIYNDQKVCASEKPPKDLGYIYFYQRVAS
Summary of the method: as §1

USP54 = USP54 (UniProt Q70EL1)
Summary of the method: as §1

USP7 = USP7 (UniProt Q93009)
Chain of USP7 (Q93009 whole entry, looked up): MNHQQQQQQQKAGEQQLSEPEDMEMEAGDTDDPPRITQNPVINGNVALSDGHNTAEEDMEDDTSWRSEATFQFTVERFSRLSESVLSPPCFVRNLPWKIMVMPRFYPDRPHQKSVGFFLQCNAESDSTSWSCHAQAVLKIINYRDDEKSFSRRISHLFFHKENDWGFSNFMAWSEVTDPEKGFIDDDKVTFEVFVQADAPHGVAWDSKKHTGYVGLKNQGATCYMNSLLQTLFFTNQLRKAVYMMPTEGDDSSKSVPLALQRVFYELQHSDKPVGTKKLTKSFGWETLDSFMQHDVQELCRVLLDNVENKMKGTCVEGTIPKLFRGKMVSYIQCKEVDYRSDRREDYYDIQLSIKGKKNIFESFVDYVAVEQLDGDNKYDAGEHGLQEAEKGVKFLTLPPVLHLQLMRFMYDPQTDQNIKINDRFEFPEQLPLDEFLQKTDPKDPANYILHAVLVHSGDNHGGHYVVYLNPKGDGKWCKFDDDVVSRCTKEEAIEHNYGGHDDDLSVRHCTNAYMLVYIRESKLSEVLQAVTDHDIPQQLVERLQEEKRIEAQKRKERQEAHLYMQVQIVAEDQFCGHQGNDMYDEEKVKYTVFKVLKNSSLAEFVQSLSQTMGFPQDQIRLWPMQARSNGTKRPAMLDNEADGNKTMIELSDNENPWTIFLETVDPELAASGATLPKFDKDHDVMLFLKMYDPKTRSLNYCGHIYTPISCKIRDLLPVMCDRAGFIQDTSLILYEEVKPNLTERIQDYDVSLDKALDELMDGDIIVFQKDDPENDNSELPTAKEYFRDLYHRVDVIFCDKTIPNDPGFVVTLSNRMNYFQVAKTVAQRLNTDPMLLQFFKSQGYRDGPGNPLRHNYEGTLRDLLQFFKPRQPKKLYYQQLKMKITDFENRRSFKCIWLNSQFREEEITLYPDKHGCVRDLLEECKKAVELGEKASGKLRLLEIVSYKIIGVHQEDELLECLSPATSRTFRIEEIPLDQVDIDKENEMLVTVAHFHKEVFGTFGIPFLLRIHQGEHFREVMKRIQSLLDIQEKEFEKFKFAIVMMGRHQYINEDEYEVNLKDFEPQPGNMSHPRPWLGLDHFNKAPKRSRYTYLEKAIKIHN
Summary of the method: as §1

USP8 = target: T5, USP8 (UniProt P40818)
T5 sequence (whole entry): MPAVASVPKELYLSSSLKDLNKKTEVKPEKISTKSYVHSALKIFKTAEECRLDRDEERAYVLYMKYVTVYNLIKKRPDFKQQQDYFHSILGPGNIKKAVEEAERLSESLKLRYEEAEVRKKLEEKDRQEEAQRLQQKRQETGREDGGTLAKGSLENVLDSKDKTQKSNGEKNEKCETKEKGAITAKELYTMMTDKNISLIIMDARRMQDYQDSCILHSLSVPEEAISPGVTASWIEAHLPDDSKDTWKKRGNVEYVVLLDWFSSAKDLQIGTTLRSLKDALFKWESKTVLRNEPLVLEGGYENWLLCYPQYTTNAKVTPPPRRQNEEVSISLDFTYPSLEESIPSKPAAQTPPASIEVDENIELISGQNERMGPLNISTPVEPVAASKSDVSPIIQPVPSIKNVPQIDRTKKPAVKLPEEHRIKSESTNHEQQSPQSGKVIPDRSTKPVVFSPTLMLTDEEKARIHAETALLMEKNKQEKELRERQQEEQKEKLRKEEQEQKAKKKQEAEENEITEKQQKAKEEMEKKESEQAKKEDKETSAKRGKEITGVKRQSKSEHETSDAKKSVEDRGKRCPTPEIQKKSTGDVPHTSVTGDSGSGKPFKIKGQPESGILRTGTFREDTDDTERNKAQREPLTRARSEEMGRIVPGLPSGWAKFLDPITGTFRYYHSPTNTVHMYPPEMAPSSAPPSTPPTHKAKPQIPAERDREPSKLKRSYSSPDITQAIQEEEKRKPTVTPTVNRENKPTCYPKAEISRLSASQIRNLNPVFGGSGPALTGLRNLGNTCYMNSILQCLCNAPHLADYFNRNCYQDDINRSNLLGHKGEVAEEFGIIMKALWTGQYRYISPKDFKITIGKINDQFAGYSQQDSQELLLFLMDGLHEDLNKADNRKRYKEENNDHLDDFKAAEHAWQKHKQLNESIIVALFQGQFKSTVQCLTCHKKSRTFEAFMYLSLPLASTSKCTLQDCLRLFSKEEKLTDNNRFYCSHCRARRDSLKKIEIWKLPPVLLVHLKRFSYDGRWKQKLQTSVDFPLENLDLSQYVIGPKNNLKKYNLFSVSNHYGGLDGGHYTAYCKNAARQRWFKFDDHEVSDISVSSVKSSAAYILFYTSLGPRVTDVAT
Summary of the method: as §1

USP9X = USP9X (UniProt Q93008)
Chain of USP9X (Q93008 whole entry): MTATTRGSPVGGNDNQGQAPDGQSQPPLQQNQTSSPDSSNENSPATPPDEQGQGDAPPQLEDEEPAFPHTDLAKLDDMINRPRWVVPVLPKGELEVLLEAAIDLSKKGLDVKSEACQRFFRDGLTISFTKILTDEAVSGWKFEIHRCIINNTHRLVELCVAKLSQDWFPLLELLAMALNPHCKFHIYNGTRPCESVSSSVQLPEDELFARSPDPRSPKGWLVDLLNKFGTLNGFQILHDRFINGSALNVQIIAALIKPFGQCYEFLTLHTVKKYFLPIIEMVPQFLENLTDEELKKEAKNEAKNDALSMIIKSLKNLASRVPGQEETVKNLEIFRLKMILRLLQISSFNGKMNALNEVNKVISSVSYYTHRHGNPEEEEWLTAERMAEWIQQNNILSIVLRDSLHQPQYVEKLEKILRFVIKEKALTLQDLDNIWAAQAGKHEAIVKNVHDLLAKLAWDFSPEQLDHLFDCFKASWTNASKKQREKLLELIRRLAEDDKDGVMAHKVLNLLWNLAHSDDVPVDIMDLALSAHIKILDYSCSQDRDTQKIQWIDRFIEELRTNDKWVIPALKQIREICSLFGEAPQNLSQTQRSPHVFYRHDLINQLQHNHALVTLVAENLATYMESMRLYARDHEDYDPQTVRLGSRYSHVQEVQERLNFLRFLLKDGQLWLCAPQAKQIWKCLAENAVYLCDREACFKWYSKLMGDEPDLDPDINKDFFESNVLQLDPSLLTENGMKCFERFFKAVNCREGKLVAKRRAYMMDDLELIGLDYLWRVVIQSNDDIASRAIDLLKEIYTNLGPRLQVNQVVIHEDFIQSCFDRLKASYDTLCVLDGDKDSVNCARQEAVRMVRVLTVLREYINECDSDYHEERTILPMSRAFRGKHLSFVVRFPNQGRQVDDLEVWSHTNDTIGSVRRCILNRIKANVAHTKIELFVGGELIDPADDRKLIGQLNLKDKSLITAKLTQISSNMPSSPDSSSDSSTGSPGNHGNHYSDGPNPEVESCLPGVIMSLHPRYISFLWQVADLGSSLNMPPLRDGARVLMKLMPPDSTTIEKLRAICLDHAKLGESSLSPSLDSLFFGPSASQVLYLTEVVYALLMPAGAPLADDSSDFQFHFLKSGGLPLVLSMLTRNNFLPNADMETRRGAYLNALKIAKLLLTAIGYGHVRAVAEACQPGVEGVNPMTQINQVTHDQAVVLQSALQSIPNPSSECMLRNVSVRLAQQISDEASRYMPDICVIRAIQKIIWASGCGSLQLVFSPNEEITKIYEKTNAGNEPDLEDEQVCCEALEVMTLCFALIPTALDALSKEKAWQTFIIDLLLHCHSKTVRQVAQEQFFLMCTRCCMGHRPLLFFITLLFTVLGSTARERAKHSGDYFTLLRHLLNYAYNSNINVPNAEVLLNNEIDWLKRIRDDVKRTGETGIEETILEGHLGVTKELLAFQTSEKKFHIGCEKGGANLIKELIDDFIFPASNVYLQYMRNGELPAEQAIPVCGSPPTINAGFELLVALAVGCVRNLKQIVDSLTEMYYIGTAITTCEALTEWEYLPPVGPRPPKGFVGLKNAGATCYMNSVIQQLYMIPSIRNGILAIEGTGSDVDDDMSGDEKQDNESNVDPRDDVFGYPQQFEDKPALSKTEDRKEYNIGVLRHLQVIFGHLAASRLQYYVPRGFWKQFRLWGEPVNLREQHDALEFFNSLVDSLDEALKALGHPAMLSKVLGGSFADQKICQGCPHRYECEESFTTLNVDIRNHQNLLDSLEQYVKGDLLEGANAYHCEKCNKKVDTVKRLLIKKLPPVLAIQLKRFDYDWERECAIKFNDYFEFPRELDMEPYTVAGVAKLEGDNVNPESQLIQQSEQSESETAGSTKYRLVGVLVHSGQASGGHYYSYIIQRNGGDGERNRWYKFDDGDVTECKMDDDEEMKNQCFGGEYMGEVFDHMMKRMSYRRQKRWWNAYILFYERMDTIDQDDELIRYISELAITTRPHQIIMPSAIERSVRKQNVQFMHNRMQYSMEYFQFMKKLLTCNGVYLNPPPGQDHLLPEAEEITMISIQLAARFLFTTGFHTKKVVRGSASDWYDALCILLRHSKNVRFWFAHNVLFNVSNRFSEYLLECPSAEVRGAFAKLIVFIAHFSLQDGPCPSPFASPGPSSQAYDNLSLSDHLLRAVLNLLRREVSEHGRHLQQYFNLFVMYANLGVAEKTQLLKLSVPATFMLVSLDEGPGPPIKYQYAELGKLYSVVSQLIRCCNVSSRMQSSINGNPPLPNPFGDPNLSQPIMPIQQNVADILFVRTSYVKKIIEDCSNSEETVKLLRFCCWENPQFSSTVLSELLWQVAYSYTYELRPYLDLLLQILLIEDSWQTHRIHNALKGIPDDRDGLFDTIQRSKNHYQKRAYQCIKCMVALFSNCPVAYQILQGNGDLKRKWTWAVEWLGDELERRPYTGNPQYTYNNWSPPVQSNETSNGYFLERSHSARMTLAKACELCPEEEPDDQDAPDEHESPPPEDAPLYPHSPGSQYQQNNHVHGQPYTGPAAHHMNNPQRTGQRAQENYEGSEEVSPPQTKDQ
Summary of the method: as §1

UniProt O00487 = target: UniProt O00487
Chain of UniProt O00487 (O00487 whole entry): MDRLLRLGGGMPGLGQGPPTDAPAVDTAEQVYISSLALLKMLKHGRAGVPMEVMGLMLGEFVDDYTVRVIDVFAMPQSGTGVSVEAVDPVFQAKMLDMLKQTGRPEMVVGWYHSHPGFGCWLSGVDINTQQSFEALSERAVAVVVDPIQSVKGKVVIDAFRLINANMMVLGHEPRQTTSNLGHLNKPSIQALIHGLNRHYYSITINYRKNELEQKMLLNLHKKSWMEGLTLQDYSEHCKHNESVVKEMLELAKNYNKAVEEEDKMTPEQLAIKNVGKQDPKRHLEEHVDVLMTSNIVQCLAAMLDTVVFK
Summary of the method: as §1

Measured: log2 ratio of Biotin-Ahx-Ub-VS probe labelling

Cc1ccc(CNC(=O)CCl)nc1C.Cl
inactive: USP42 0.369 | USP46 0.12 | USP47 0.076 | USP48 -0.13 | USP5 -0.461 | USP54 -0.18 | USP7 -0.299 | USP8 -0.217 | USP9X 0.0101 | UniProt O00487 -0.156
